From PubChem BioAssay (Tox21) come the findings set out here.

Assay [1] in a line: qHTS assay to identify small molecule antagonists of the sonic hedgehog signaling (Shh) pathway (AID 1259369; calls by dose curve; note: nearly all actives have a fitted effect of over 45% in size; note: potency is the fitted concentration of half-maximal effect). The gist of the method:
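Stable Gli1-Luc reporter NIH/3T3 clone; quantitative HTS in stimulated mode with conditioned medium. Luminescence measured after 24hr compound treatment at 37 C.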

The target of assay [2] is Estrogen receptor beta (Homo sapiens) (UniProt Q92731). Put plainly: qHTS assay to identify small molecule agonists of the estrogen receptor beta (ER-beta) signaling pathway (AID 1259377; active = well fitted activation curve with a large enough effect in the signal ratio in the repeat runs, not every such curve was filed as active; the % refers to the signal ratio). The gist of the method:
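HEK293T ER-beta-UAS-bla; 2% charcoal-stripped FBS; cells pre-incubated 6 hr, compound 16 hr, 37C/5% CO2; LiveBLAzer B/G FRET substrate 2 h RT; fluorescence intensity read.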

Assay [3] shares this target. Put plainly: qHTS assay to identify small molecule antagonists of the estrogen receptor beta (ER-beta) signaling pathway (AID 1259378; active = well fitted inhibition curve with a large enough effect in the signal ratio in the repeat runs, not every such curve was filed as active; the % refers to the signal ratio; note: potency is the fitted concentration of half-maximal effect). In short, it runs like this:
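Antagonist mode: compounds added to beta-lactamase reporter HEK293T ER-beta-UAS cells stimulated with E2 (1nM final), 16 hr at 37C. LiveBLAzer B/G FRET substrate, 2 hours room temperature, fluorescence read-out.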

The nature of assay [4]: qHTS assay to identify small molecule agonists of the androgen receptor (AR) signaling pathway in the presence of an antagonist - cell viability counter screen (AID 1259379). Note: nearly all actives have a fitted effect of over 25% in size. Note: potency is the fitted concentration of half-maximal effect. The gist of the method:
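Nilutamide-containing (3.0uM final) MDA-kb2 cultures, 3,000 cells/well, were treated with compounds across 15 concentrations. After 16 hr at 37C with no CO2, cell viability was determined by CellTiter-Fluor fluorescence in the luciferase assay wells.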

Assay [5] is described as follows: qHTS assay to identify small molecule agonists of the estrogen receptor beta (ER-beta) signaling pathway - cell viability counter screen (AID 1259380). Note: nearly all actives have a fitted effect of over 30% in size. Note: potency is the fitted concentration of half-maximal effect. The gist of the method:
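Steps: plate ER-beta-UAS-bla HEK293T cells, rest 6 hr; add compounds in DMSO; incubate 16 hr at 37C, 5% CO2; add FRET substrate 2 hr; add CellTiter-Glo, wait 30 min at room temperature; read luminescence.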

Assay [6] in a line: qHTS assay to identify small molecule antagonists of the estrogen receptor beta (ER-beta) signaling pathway - cell viability counter screen (AID 1259382). Note: series mostly up to about 92 µM; nearly all actives have a fitted effect of over 55% in size. In short, it runs like this: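 Viability is scored by CellTiter-Glo luminescence (30 min, room temperature) in ER-beta-UAS-bla HEK293T wells already read for reporter fluorescence. Compound exposure lasts 16 hr at 37C alongside 1nM 17-beta-estradiol in charcoal-stripped serum medium.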

Assay [7] concerns the target Estrogen receptor (Homo sapiens) (UniProt P03372). Put plainly: qHTS assay to identify small molecule agonists of the estrogen receptor alpha (ER-alpha) signaling pathway in the presence of an antagonist (AID 1259383; calls by dose curve; note: top concentration of the series differs between compounds; nearly all actives have a fitted effect of over 15% in size). In short, it runs like this:
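Readout was ERE-driven luciferase luminescence in VM7Luc4E2 cells, which express full-length ER-alpha endogenously. Compounds were tested at 15 concentrations for 22hr alongside 10.0nM ICI-182,780 (final concentration).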

The nature of assay [8]: qHTS assay to identify small molecule agonists or antagonists of the thyroid stimulating hormone receptor (TSHR) signaling pathway - wild type cell line counter screen (AID 1259384; calls by dose curve). In short, it runs like this: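 Counter screen in untransfected Hek293: compounds (15-point titration, triplicate) plus phosphodiesterase inhibitor Ro20-1724 added after 18 h plating; 30 min RT. Intracellular cAMP via competitive d2/cryptate immunoassay, 1 h incubation.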

Assay [9] concerns the target Thyrotropin receptor (Homo sapiens) (UniProt P16473). Kind of assay: qHTS assay to identify small molecule antagonists of the thyroid stimulating hormone receptor (TSHR) signaling pathway (AID 1259385; calls by dose curve; note: nearly all actives have a fitted effect of over 20% in size; note: potency is the fitted concentration of half-maximal effect). In short, it runs like this: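 Antagonist mode: compound-treated TSHR-expressing HEK293 cells were stimulated with 1.5 ng/mL TSH (final) in presence of Ro20-1724 for 30 min at RT. HTRF cAMP detection after 1 h; each compound tested at 15 concentrations, triplicate.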

The nature of assay [10]: qHTS assay to identify small molecule agonists of the estrogen receptor alpha (ER-alpha) signaling pathway in the presence of an antagonist - cell viability counter screen (AID 1259386).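 Note: cells exposed to compounds for 22 h at 37 °C before the viability read; nearly all actives have a fitted effect of over 30% in size.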 Note: potency is the fitted concentration of half-maximal effect. In short, it runs like this:
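In this counter screen, compound effects on VM7Luc4E2 viability were tested in the presence of the antagonist ICI-182,780 at 10.0nM final. Compounds were dosed at 15 concentrations, exposure lasted 22hr, and the CellTiter-Fluor signal was read.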

For assay [11], the target named is Progesterone receptor (Homo sapiens) (UniProt P06401). Put plainly: qHTS assay to identify small molecule agonists of the progesterone receptor (PR) signaling pathway (AID 1346784; calls by dose curve; note: nearly all actives have a fitted effect of over 30% in size). The gist of the method:
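Beta-lactamase reporter read-out: after 16 hr compound treatment at 37C and a further 2 hr at room temperature with LiveBLAzer B/G FRET substrate, fluorescence was measured in PR-UAS-bla HEK 293T cells grown in 2% charcoal-stripped serum.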

A short description of assay [12]: qHTS assay to identify small molecule antagonists of the progesterone receptor (PR) signaling pathway - cell viability counter screen (AID 1346798). Note: nearly all actives have a fitted effect of over 50% in size. Note: potency is the fitted concentration of half-maximal effect. The gist of the method:
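HEK293T PR-UAS-bla, 2% charcoal-stripped FBS; 4 hr pre-plate; cpd + R5020, 16 h 37C; LiveBLAzer read first; then CellTiter-Glo 30 min RT, luminescence.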

Assay [13] is described as follows: qHTS assay to identify small molecule agonists of the progesterone receptor (PR) signaling pathway - cell viability counter screen (AID 1346799; calls by dose curve; note: nearly all actives have a fitted effect of over 45% in size; note: potency is the fitted concentration of half-maximal effect). The gist of the method: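 Luminescence from CellTiter-Glo, added after the beta-lactamase FRET read in the same wells, gave cytotoxicity in PR-UAS-bla HEK293T cells treated with compounds for 16 hr at 37C.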
Assay [14] in a line: qHTS assay to identify small molecule antagonists of the TGF-beta/Smad signaling pathway - cell viability counter screen (AID 1346824). Note: nearly all actives have a fitted effect of over 50% in size. The gist of the method: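 Cytotoxicity counter-screen run in the same wells as the beta-lactamase Smad reporter read: CellTiter-Glo luminescence after 30 min at room temperature. HEK 293T SBE-bla cells had 5 hr compound exposure at 37 C with TGF-beta1 (0.25 ng/mL stock).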

The nature of assay [15]: qHTS assay to identify small molecule agonists of the TGF-beta/Smad signaling pathway (AID 1346859; active = well fitted activation curve with a large enough effect in the signal ratio in the repeat runs, not every such curve was filed as active; the % refers to the signal ratio; note: series mostly up to about 77 µM). In short, it runs like this: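 SBE-bla HEK 293T, 4,000 cells/well, plated o/n; cpd in DMSO, 5 hr, 37 C/5% CO2; B/G FRET substrate 2 hr RT; ex 405, em 460/530 nm.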
The target of assay [16] is Thyrotropin-releasing hormone receptor (Homo sapiens) (UniProt P34981). Kind of assay: qHTS assay to identify small molecule antagonists of the thyrotropin-releasing hormone receptor (TRHR) signaling pathway (AID 1346877; active = well fitted inhibition curve with a large enough effect in the repeat runs, not every such curve was filed as active; note: series mostly up to about 51 µM). The gist of the method: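 Kinetic fluorescence (3 min, 1 s resolution) following stimulation with TRH at 1 nM final; HEK293 cells bearing human TRHR; 5 min compound preincubation at RT; concentration-response over 15 points, triplicates.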

Assay [17] has the same target. Put plainly: qHTS assay to identify small molecule agonists of the thyrotropin-releasing hormone receptor (TRHR) signaling pathway (AID 1346891; calls by dose curve; note: series mostly up to about 58 µM). In short, it runs like this: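 Intracellular calcium rise, read as fluorescence every second for 3 min, served as the agonist signal in dye-loaded HEK293 cells expressing TRHR; each compound ran at 15 concentrations in triplicate.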

Assay [18] concerns the target Androgen receptor (Homo sapiens) (UniProt P10275). Kind of assay: qHTS assay to identify small molecule agonists of the androgen receptor (AR) signaling pathway in the presence of an antagonist (AID 1259381; calls by dose curve; note: nearly all actives have a fitted effect of over 15% in size). The gist of the method: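 Reporter-gene luminescence from MDA-kb2 cells exposed 16hr at 37C (0% CO2) to 15-point compound titrations with 3.0uM final nilutamide as AR antagonist.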

For assay [19], the target named is Progesterone receptor (Homo sapiens) (UniProt P06401). Put plainly: qHTS assay to identify small molecule antagonists of the progesterone receptor (PR) signaling pathway (AID 1346795; active = well fitted inhibition curve with a large enough effect in the signal ratio in the repeat runs, not every such curve was filed as active; the % refers to the signal ratio; note: potency is the fitted concentration of half-maximal effect). The gist of the method: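 Read-out is fluorescence from the LiveBLAzer B/G FRET substrate, cleaved by a UAS-controlled beta-lactamase in PR-UAS-bla HEK293T cells after 16 hr exposure to compound plus 1 nM promegestone (final), followed by 2 hr at room temperature.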

Assay [20] in a line: qHTS assay to identify small molecule agonists of the TGF-beta/Smad signaling pathway - cell viability counter screen (AID 1346829). Note: nearly all actives have a fitted effect of over 45% in size. Note: potency is the fitted concentration of half-maximal effect. The gist of the method:
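HEK 293T SBE-bla line, 5 hr compound exposure at 37 C, multiplexed CellTiter-Glo viability read by luminescence.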

The structures appear in SMILES notation. Several values for one entry are separate records, joined by “and”; a condition that tells them apart may be missing. Equal values may be shown once. Inconclusive results are not listed. Where a structure was tested more than once in an assay, its records may differ in their call. Activity calls are given as the source filed them. Unless noted, calls come from the whole dose curve; as a rule, active = well fitted curve in the direction sought with a large enough effect in the repeat runs; inconclusive = weak or mixed curves; inactive = no such curve, though single readings can be large; an effect the other way counts as inactive or inconclusive.

Chain of Estrogen receptor (Homo sapiens) (P03372 whole entry, looked up): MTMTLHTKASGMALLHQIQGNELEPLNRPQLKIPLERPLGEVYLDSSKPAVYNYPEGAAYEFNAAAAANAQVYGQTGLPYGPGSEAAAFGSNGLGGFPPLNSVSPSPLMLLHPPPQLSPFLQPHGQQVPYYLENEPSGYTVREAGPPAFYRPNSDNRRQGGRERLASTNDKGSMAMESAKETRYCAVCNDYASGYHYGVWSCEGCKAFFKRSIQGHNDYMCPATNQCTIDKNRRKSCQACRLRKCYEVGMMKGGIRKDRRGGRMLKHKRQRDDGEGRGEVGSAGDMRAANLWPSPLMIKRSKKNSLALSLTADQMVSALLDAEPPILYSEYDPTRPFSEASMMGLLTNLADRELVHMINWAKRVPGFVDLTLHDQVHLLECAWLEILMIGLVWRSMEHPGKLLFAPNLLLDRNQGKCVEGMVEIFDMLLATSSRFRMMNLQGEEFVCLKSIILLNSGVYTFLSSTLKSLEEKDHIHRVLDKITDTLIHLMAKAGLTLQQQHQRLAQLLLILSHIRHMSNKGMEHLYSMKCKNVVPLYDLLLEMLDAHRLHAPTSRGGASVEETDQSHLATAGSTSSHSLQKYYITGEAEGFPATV
Chain of Thyrotropin receptor (Homo sapiens) (P16473 whole entry, looked up): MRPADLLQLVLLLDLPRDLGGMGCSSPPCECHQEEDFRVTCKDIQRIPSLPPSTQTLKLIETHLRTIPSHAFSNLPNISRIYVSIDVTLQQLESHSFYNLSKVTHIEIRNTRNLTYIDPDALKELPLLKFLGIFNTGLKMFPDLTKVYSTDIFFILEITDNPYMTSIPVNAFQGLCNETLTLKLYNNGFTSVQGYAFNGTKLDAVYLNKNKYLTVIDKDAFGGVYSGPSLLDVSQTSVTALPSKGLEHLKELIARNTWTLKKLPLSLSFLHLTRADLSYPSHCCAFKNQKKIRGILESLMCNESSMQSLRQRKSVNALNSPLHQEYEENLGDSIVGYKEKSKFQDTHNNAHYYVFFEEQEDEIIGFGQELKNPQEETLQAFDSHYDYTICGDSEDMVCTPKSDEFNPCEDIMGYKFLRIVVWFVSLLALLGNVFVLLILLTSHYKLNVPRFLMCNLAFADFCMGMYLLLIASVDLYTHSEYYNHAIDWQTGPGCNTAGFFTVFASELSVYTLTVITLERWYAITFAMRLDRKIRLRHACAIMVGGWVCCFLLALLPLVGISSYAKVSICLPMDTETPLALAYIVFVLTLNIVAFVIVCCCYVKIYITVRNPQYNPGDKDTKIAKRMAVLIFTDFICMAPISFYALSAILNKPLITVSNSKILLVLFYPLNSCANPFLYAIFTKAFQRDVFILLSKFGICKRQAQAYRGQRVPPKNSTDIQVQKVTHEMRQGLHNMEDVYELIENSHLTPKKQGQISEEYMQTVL
Chain of Estrogen receptor beta (Homo sapiens) (Q92731 whole entry, looked up): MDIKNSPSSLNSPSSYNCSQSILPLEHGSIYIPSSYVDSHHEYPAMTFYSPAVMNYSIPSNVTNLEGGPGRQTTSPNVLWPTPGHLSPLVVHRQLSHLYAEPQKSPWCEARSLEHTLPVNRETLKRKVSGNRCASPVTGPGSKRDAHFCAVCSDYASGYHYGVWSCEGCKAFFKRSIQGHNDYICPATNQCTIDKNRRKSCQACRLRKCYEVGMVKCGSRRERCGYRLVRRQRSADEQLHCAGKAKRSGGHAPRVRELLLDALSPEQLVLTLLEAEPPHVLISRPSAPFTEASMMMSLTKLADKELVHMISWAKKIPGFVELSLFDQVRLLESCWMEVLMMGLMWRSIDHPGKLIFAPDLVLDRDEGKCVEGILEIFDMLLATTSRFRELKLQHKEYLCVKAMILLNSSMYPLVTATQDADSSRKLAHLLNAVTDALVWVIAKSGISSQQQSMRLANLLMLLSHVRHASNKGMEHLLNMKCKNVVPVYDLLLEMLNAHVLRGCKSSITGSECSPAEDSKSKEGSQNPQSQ
Chain of Androgen receptor (Homo sapiens) (P10275 whole entry, looked up): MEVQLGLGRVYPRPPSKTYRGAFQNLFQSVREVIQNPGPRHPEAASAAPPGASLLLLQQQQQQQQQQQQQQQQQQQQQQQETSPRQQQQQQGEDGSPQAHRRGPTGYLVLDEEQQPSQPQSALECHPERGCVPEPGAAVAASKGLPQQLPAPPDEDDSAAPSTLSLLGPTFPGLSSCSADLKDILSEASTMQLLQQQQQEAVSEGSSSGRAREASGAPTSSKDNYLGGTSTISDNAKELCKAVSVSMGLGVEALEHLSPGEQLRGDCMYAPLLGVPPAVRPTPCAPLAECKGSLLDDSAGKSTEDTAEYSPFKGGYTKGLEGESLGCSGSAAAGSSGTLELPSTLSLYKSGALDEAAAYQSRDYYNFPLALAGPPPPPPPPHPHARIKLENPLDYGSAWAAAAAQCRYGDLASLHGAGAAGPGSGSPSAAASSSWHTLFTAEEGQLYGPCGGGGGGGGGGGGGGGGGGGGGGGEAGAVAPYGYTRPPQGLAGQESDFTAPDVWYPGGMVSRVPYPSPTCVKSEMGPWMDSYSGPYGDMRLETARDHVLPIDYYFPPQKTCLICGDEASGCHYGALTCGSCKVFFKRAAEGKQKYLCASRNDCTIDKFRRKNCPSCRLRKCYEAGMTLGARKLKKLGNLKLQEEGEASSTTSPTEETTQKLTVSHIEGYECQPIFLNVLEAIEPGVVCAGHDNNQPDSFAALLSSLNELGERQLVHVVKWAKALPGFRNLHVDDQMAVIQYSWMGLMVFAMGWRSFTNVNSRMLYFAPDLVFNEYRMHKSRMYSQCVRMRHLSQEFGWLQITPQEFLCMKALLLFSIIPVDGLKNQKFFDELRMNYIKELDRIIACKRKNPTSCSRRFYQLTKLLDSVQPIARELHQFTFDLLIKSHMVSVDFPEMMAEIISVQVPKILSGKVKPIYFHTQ
Chain of Progesterone receptor (Homo sapiens) (P06401 whole entry, looked up): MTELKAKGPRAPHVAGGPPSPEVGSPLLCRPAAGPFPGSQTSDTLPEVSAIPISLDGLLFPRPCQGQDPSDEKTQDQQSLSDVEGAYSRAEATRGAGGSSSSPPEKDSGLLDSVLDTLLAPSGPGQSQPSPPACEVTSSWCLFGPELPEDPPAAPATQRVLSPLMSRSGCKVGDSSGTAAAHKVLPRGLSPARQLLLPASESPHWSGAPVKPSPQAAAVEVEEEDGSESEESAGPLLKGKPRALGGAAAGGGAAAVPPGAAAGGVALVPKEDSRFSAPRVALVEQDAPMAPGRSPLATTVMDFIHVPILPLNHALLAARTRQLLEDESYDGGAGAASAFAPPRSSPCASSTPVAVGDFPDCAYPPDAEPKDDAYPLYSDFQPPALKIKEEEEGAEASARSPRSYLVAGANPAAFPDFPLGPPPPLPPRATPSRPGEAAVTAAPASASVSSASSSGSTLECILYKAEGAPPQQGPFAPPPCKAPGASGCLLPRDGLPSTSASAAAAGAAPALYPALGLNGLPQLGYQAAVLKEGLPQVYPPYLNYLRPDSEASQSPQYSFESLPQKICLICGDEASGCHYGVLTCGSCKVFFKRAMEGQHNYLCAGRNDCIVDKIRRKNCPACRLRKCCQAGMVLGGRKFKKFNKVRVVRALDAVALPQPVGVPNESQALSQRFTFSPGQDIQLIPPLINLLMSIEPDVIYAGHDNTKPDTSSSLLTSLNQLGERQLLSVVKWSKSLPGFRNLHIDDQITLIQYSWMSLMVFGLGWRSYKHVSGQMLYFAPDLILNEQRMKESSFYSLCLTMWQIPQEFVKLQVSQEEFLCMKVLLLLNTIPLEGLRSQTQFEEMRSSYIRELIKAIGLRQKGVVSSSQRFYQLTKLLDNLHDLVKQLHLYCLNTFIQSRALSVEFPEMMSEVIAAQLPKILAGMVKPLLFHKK
Chain of Thyrotropin-releasing hormone receptor (Homo sapiens) (P34981 whole entry, looked up): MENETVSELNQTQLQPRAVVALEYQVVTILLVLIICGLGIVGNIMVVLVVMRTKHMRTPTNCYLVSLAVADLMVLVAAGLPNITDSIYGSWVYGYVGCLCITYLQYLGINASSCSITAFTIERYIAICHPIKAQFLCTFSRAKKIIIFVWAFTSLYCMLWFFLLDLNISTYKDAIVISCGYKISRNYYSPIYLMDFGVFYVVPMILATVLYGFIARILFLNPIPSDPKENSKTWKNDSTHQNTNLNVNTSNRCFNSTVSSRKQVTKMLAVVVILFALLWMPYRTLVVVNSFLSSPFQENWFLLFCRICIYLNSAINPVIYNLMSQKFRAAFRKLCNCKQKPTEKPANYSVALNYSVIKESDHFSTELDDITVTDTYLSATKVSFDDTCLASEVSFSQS

For the compound `NNC(=O)c1ccccc1`, the Potency in [1] was 31.5 µM (active). Also, the Potency entry in assay [2], in assay [3], in assay [4], in assay [5], in [6] and in assay [7] was “inactive” throughout. Also, the Potency result in [9], in assay [10], in [11], in assay [12], in assay [13] and in assay [14] was “inactive” throughout. For the same compound, the Potency entry in assay [16] and in assay [17] was “inactive” in each case. The call in [8] and in assay [15] was inactive.
With `COc1cccc(C(=O)CCN[C@@H](C)[C@H](O)c2ccccc2)c1`, the Potency in assay [1] is 23.7 µM (active). For the same compound, the Potency entry in assay [2], in assay [3], in [5], in assay [18], in assay [6] and in [9] was “inactive” each time. For the same compound, the Potency entry in assay [10], in assay [11], in [19], in [14], in [20] and in assay [16] was “inactive” throughout. Moreover, the compound was called inactive in assay [8] and in assay [15].
For the compound `COc1cccc2c1C(=O)c1c(O)c3c(c(O)c1C2=O)C[C@@](O)(C(=O)CO)CC3OC1CC(N2CCOC(OC)C2)C(O)C(C)O1` (stereo not given in full), the Potency in assay [1] was 0.0067 µM (active); in assay [3], 0.168 µM (active); in assay [4], 13.3 µM (active); in assay [10] it was 10.6 µM (active). For the same compound, the Potency result in assay [2], in assay [5], in [18], in assay [6], in [7] and in [14] was “inactive” in each case. Besides, the Potency entry in [20] was “inactive”. Also, the result in [8] was inactive.
Turning to `CCOP(=S)(OCC)OC(Cl)C(Cl)(Cl)Cl` (stereo not given), the Potency result in assay [1], in assay [2], in assay [3], in assay [4], in assay [5] and in assay [6] was “inactive” throughout. The Potency entry in assay [10], in [11], in assay [19], in assay [12], in assay [13] and in [14] was “inactive” throughout. Also, in assay [20], the Potency entry was “inactive”. In addition, the result in assay [8] and in assay [15] was inactive.
For the compound `Clc1ccc(COC(Cn2ccnc2)c2ccc(Cl)cc2Cl)cc1` (stereo not given), the Potency is 11.4 µM (active) in [1]; 13.3 µM (active) in assay [3]; 50.8 µM (active) and 60.9 µM (active) and inactive in assay [4]; 57 µM (active) and 30.5 µM (active) and 11.9 µM (active) in assay [5]; 57 µM (active) and 68.3 µM (active) in assay [9]; 50.8 µM (active) and 68.3 µM (active) and inactive in assay [10]. The Potency in assay [13] was 45.3 µM (active) and 15.3 µM (active) and 5.96 µM (active); in assay [20] it was 40.7 µM (active). Besides, the Potency entry in assay [2], in assay [11] and in assay [14] was “inactive” each time. The result in assay [8] and in [15] was inactive.
In the case of `Clc1ccc(C(c2ccc(Cl)cc2)C(Cl)(Cl)Cl)cc1`, the Potency was 27.5 µM (active) and inactive in [1]; 13.7 µM (active) and 7.5 µM (active) in assay [3]; 61.6 µM (active) and 54.5 µM (active) in [5]; 30.9 µM (active) and 54.5 µM (active) in assay [9]; 7.7 µM (active) and 5.96 µM (active) in assay [19]; 55.3 µM (active) and inactive in [20]. Besides, the Potency entry in [2], in [4], in assay [6], in [10], in [14] and in assay [16] was “inactive” each time. For the same compound, the Potency result in assay [17] was “inactive”. Moreover, the outcome in [8] and in [15] was inactive.
In the case of `O=C(CCl)Nc1ccccc1`, the Potency result in assay [1], in assay [2], in [5], in assay [18], in [6] and in assay [7] was “inactive” throughout. Further, the Potency entry in assay [9], in assay [11], in assay [13], in [14], in assay [20] and in [16] was “inactive” each time. Besides, the Potency result in assay [17] was “inactive”. For the same compound, the Potency in assay [3] is 27.3 µM (active); in [4] it was 61.1 µM (active); in [10], 68.6 µM (active); in assay [12], 19.3 µM (active). For the same compound, in [15], the outcome was inactive.
